Data taken from PubChem BioAssay (NCATS).
Inconclusive results are not listed. Calls of active or inactive are those of the source. Calls come from the whole dose curve; as a rule, active = well fitted curve in the direction sought with a large enough effect; inconclusive = small, poorly fitted or top-dose-only effect, or another doubt; inactive = no such curve, though single readings can be large; an effect the other way counts as inactive or inconclusive.

Key:
NIH3T3 = test: qHTS assay to identify novel small-molecules to repurpose for Merkel cell carcinoma treatment (AID 1296009); conditions: MCC and control cell lines, CellTiter-Glo viability, 72 h; at 44.8 µM (top of the series) unless noted; note: nearly all actives have a fitted effect of over 60% in size
Method in brief: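 72 hr, 37 degree celsius; NPC 8-pt / MIPE 11-pt dose response; compound pinned in DMSO; CellTiter-Glo, 10 min RT, luminescence; normalized to no-cell and DMSO controls.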

C33A = test: Primary qHTS to identify gynecologic anti-cancer compounds using libraries of approved drugs and bioactive compounds (AID 1345084); conditions: Gynecologic cancer cell panel viability, ATPlite luminescence, 48 h; series mostly up to 57.5 µM; note: % is set by controls: 0 for no effect and ±100 for the full control effect; nearly all actives have a fitted effect of over 55% in size
Method in brief: (§1)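 Cell viability after 48 h drug treatment, ATPlite luminescence readout; five doses.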

CAOV3 = test: as above; conditions: Gynecologic cancer cell panel viability, ATPlite luminescence, 48 h; series mostly up to 57.5 µM
Method in brief: as §1

CASKI = test: as above; conditions: Gynecologic cancer cell panel viability, ATPlite luminescence, 48 h; series mostly up to 57.5 µM
Method in brief: as §1

Es-2 = test: as above; conditions: Gynecologic cancer cell panel viability, ATPlite luminescence, 48 h; series mostly up to 57.5 µM
Method in brief: as §1

HeLa = test: as above; conditions: Gynecologic cancer cell panel viability, ATPlite luminescence, 48 h; series mostly up to 57.5 µM
Method in brief: as §1

Hek293T = test: as above; conditions: Gynecologic cancer cell panel viability, ATPlite luminescence, 48 h, control line for the selectivity index; series mostly up to 57.5 µM
Method in brief: as §1

JEG-3 = test: as above; conditions: Gynecologic cancer cell panel viability, ATPlite luminescence, 48 h; series mostly up to 57.5 µM
Method in brief: as §1

C[C@]12CCC[C@](C)(C(=O)O)C1CCC13CC(CO)C(CCC12)C3 (some centres undefined)
inactive: outcome (NIH3T3) | Potency (C33A) | Potency (CAOV3) | outcome (CASKI) | Potency (Es-2) | Potency (HeLa) | Potency (Hek293T) | Potency (JEG-3)

COc1cc(Nc2nc3c(s2)CCCC3c2ccccc2)ccc1-n1cnc(C)c1 (centres undefined)
inactive: outcome (NIH3T3) inactive [at 9.27 µM] | activity change, negative = cytotoxicity (C33A) 6.98% [at 11.6 µM] | activity change, negative = cytotoxicity (CAOV3) 6.61% [at 11.6 µM] | activity change, negative = cytotoxicity (CASKI) 15.8% [at 11.6 µM] | activity change, negative = cytotoxicity (Es-2) 3.55% [at 11.6 µM] | activity change, negative = cytotoxicity (HeLa) -6.36% [at 11.6 µM] | activity change, negative = cytotoxicity (Hek293T) 8.6% [at 11.6 µM] | activity change, negative = cytotoxicity (JEG-3) 2.94% [at 11.6 µM]

CC(=O)OC1(C)CC(O)C2(O)C=COC(OC3OC(CO)C(O)C(O)C3O)C12 (centres undefined)
inactive: outcome (NIH3T3) inactive [at 17.4 µM] | Potency (C33A) | Potency (CAOV3) | outcome (CASKI) | Potency (Es-2) | Potency (HeLa) | Potency (Hek293T) | Potency (JEG-3)

O=C(O)c1ccnc2cc(-c3nc4ccccc4n3CCN3CCCCC3)sc12
inactive: outcome (NIH3T3) | Potency (C33A) | Potency (CAOV3) | outcome (CASKI) | Potency (Es-2) | Potency (HeLa) | Potency (Hek293T) | Potency (JEG-3)

O=C(N[C@H](Cc1ccccc1)C(=O)O)c1sc2cc(F)ccc2c1Cl
inactive: outcome (NIH3T3) | Potency (C33A) | Potency (CAOV3) | outcome (CASKI) | Potency (Es-2) | Potency (HeLa) | Potency (Hek293T) | Potency (JEG-3)

C[C@H]1/C=C/C=C/C=C/C=C/C=C/[C@@H](O)[C@H](C(=O)O)[C@H](O)C[C@H](O)CCC[C@H](O)C[C@H](O)C[C@H](O)[C@@H](C)C(=O)O[C@@H]1C
inactive: outcome (NIH3T3) inactive [at 17.4 µM] | Potency (C33A) | Potency (CAOV3) | outcome (CASKI) | Potency (Es-2) | Potency (HeLa) | Potency (Hek293T) | Potency (JEG-3)

C=C1C(OC(C)=O)CCC2(C)CCC(C(C)(C)O)CC12 (centres undefined)
inactive: outcome (NIH3T3) | Potency (C33A) | Potency (CAOV3) | outcome (CASKI) | Potency (Es-2) | Potency (HeLa) | Potency (Hek293T) | Potency (JEG-3)

COC(=O)C1=COC(O[C@@H]2O[C@H](CO)[C@@H](O)[C@H](O)[C@H]2O)C2C(C)C(=O)CC12 (some centres undefined)
inactive: outcome (NIH3T3) | Potency (C33A) | Potency (CAOV3) | outcome (CASKI) | Potency (Es-2) | Potency (HeLa) | Potency (Hek293T) | Potency (JEG-3)

FC(F)(F)Oc1ccc(-c2ccc3nnc(C(F)(F)F)n3c2)cc1
inactive: outcome (NIH3T3) | Potency (C33A) | Potency (CAOV3) | outcome (CASKI) | Potency (Es-2) | Potency (Hek293T) | Potency (JEG-3)

COC(=O)C[C@@H]1C(C(=O)O)=CO[C@@H](O[C@@H]2O[C@H](CO)[C@@H](O)[C@H](O)[C@H]2O)/C1=C\COC(=O)/C=C/c1ccc(O)c(OC)c1
inactive: outcome (NIH3T3) inactive [at 17.4 µM] | Potency (C33A) | Potency (CAOV3) | outcome (CASKI) | Potency (Es-2) | Potency (HeLa) | Potency (Hek293T) | Potency (JEG-3)

COc1cc(C(C)=O)ccc1O[C@@H]1O[C@H](CO[C@@H]2OC[C@@H](O)[C@H](O)[C@H]2O)[C@@H](O)[C@H](O)[C@H]1O
inactive: outcome (NIH3T3) inactive [at 17.4 µM] | Potency (C33A) | Potency (CAOV3) | outcome (CASKI) | Potency (HeLa) | Potency (Hek293T) | Potency (JEG-3)

Cc1cc(CNC(=O)c2cc(C(=O)NCc3ccc(F)c(C)c3)ncn2)ccc1F
inactive: outcome (NIH3T3) | Potency (C33A) | Potency (CAOV3) | outcome (CASKI) | Potency (Es-2) | Potency (HeLa) | Potency (Hek293T) | Potency (JEG-3)

O=C(/C=C/C=C/c1ccc2c(c1)OCO2)N1CCCCC1
inactive: outcome (NIH3T3) | Potency (C33A) | Potency (CAOV3) | outcome (CASKI) | Potency (HeLa) | Potency (Hek293T) | Potency (JEG-3)

NC(N)=NCCC[C@H](NC(=O)c1sccc1NS(=O)(=O)c1cccc2nsnc12)C(=O)O
inactive: outcome (NIH3T3) | Potency (C33A) | Potency (CAOV3) | outcome (CASKI) | Potency (Es-2) | Potency (HeLa) | Potency (Hek293T) | Potency (JEG-3)

CC1(C)CC[C@]2(C(=O)O)CC[C@]3(C)C(=CCC4[C@@]5(C)C(=O)C[C@H](O)[C@@](C)(CO)C5CC[C@]43C)[C@@H]2C1 (some centres undefined)
inactive: outcome (NIH3T3) inactive [at 17.4 µM] | Potency (C33A) | Potency (CAOV3) | outcome (CASKI) | Potency (Es-2) | Potency (HeLa) | Potency (Hek293T) | Potency (JEG-3)

CC(C)CC[C@@H](O)[C@](C)(O)[C@H]1CC[C@@]2(O)C3=CC(=O)[C@@H]4C[C@@H](O)[C@@H](O)C[C@]4(C)[C@H]3CC[C@]12C
inactive: outcome (NIH3T3) | Potency (C33A) | Potency (CAOV3) | outcome (CASKI) | Potency (Es-2) | Potency (HeLa) | Potency (Hek293T) | Potency (JEG-3)

O=S(=O)(O)c1ccc(Nc2ncnc3c2ncn3[C@@H]2O[C@H](CO)[C@@H](O)[C@H]2O)cc1
inactive: outcome (NIH3T3) | Potency (C33A) | Potency (CAOV3) | outcome (CASKI) | Potency (Es-2) | Potency (HeLa) | Potency (Hek293T) | Potency (JEG-3)

CCOC(=O)c1ccc(NC2CCCCC2)c(N)c1
inactive: outcome (NIH3T3) | Potency (C33A) | Potency (CAOV3) | outcome (CASKI) | Potency (Es-2) | Potency (HeLa) | Potency (Hek293T) | Potency (JEG-3)

CC1(C)CCCC2(C)c3c4c(c(=O)oc(=O)c3=CCC12)=CCC1C(C)(C)CCCC41C (centres undefined)
inactive: outcome (NIH3T3) inactive [at 17.4 µM] | Potency (C33A) | Potency (CAOV3) | outcome (CASKI) | Potency (Es-2) | Potency (HeLa) | Potency (Hek293T) | Potency (JEG-3)

C[C@@H]1[C@H](O)[C@@H]2OC(=O)C3=C2[C@H](CCC3)[C@@]12C[C@@H](c1ccoc1)OC2=O
inactive: outcome (NIH3T3) | Potency (C33A) | Potency (CAOV3) | outcome (CASKI) | Potency (Es-2) | Potency (HeLa) | Potency (Hek293T) | Potency (JEG-3)

COc1cc(/C=C/C(=O)OCC2OC(OC3(CO)OC(CO)C(O)C3O)C(O)C(O)C2O)ccc1O (centres undefined)
inactive: outcome (NIH3T3) inactive [at 17.4 µM] | Potency (C33A) | Potency (CAOV3) | outcome (CASKI) | Potency (Es-2) | Potency (HeLa) | Potency (Hek293T) | Potency (JEG-3)

CC1=C2C(=O)C=C(CO[C@@H]3O[C@H](CO)[C@@H](O)[C@H](O)[C@H]3O)[C@@H]2[C@H]2OC(=O)[C@H](C)[C@@H]2[C@@H](O)C1
inactive: outcome (NIH3T3) inactive [at 17.4 µM] | Potency (C33A) | Potency (CAOV3) | outcome (CASKI) | Potency (Es-2) | Potency (HeLa) | Potency (Hek293T) | Potency (JEG-3)

COc1cc([C@@H](O[C@@H]2O[C@H](CO)[C@@H](O)[C@H](O)[C@H]2O)[C@@H]2CO[C@H](c3ccc(O)c(OC)c3)[C@H]2CO)ccc1O
inactive: outcome (NIH3T3) inactive [at 17.4 µM] | Potency (C33A) | Potency (CAOV3) | outcome (CASKI) | Potency (Es-2) | Potency (HeLa) | Potency (Hek293T) | Potency (JEG-3)

C=C1C2CCC3CC2(CC(O)C2(O)C1CC(OC1OC(CO)C(O)C(O)C1O)C2(C)C)CC3(C)O (centres undefined)
inactive: outcome (NIH3T3) inactive [at 17.4 µM] | Potency (C33A) | Potency (CAOV3) | outcome (CASKI) | Potency (Es-2) | Potency (HeLa) | Potency (Hek293T) | Potency (JEG-3)
